# Screening results deposited in PubChem BioAssay by National Center for Advancing Translational Sciences (NCATS).
# Rows were chosen to be rich in hits. Some 3.2% of all compounds tested hit in one or more screens of this group.
# Nrf2 ARE act: Nrf2 pathway activation | AREc32 ARE-luciferase reporter (MCF7-derived line), luminescence, 24 h | Potency, µM (highest dose often 46.1 µM), inactives show at the highest dose activation, actives largely listed as activators | hit rate 0.31% among 410,000 | AID 624171; note: potency is the fitted concentration of half-maximal effect; % of control where 0% means no effect; nearly all actives have a fitted effect of over 65% in size
#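 ARE-driven firefly luciferase activity in AREc32 cells measured after a 24 hr compound exposure at 37 deg C, using Steady-Glo reagent and a 30 min room-temperature hold.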
# IL-2 act: activates IL-2 in a cell-based reporter assay; IL-2 activation reporter assay, cell-based qHTS; stimulated with anti-CD3/CD4/CD28 beads; in transgenic mouse T cells; hit rate 0.065% among 360,000; activation, % (series mostly up to about 46 µM); AID 652025; in the data active = activation above about 50%; inconclusive = mostly about 30% to 49%; note: 0% is about no effect
#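 Screening format: compound pinned onto unstimulated transgenic mouse T cells, 60 min incubation, then anti-CD3/anti-CD4/anti-CD28 bead stimulation for 18 hours at 37 degrees C, followed by EGFP and DsRed detection.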
# p53 reactivator: restores transcriptional activity of mutant p53; H1299 p53-A138V BP100-luciferase reporter, luminescence, 24 h; Potency, µM (titrated, usually from 92.2 µM), inactives show at the highest dose activity change, positive = activation, hits mostly activators; hit rate 0.063% among 320,000; AID 504706; note: potency is the fitted concentration of half-maximal effect; % of control where 0% means no effect; nearly all actives have a fitted effect of over 45% in size
#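 H1299 (p53-null), stable ts p53-A138V + BP100-Luc; 1000 cells/well, Opti-MEM/10% FBS; cpd 4 pt, 1:5; 24 h, 37 deg C, 5% CO2; detection reagent 10 min RT; luminescence.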
# Nrf2 block: blocks Nrf2 signaling; A549 ARE-Fluc reporter, luciferase luminescence, 18-24 h; Potency, µM (series often up to 46 µM), inactives show top-dose activity change, negative = inhibition, actives largely listed as inhibitors; hit rate 2.1% among 360,000; AID 504444; note: potency is the fitted concentration of half-maximal effect; % is set by controls: 0 for no effect and ±100 for the full control effect; nearly all actives have a fitted effect of over 60% in size
#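 In this cell-based qHTS, ARE-driven firefly luciferase in A549 cells reports Nrf2 activity; the luminescent signal after BugLite lysis is the measured value, with a prior CellTiter-Fluor read for cell health.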
# BRCA1 expr act: BRCA1 expression activation; AID 624202; hit rate 1.1% among 380,000; Potency, µM (titrated, usually from 46.1 µM), without a hit: at the top dose activation, hits mostly activators; MCF7-BRCA1-FFLuc reporter, luminescence, 48 h; response scale: scaled: vehicle 0%, 10 µM genistein 100%; note: potency is the fitted concentration of half-maximal effect; nearly all actives have a fitted effect of over 80% in size
#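 Activators of BRCA1 expression were detected as increased firefly luciferase luminescence in engineered MCF7 cells after 48 h compound incubation. Signals were scaled to genistein 10 microM as full activation.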
# A549 viability: kills or reduces viability of A549 cells in Nrf2 counter-screen. A549 ARE-Fluc cells, CellTiter-Fluor viability, 18-24 h. Potency, µM (titrated, usually from 46 µM), without a hit: at the highest dose activity change, negative = cytotoxicity, usual class: inhibitors. hit rate 0.16% among 390,000. AID 504648; note: potency is the fitted concentration of half-maximal effect; % is set by controls: 0 for no effect and ±100 for the full control effect
#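 A549 ARE_Fluc cells in 5% FBS OPTI-MEM were exposed to compounds in concentration-response for 18-24 h at 37 deg C. Viability was read by CellTiter-Fluor fluorescence (Ex 405/Em 525) after 30 min, before the luciferase read.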
# Starred values were filed as active, the others as inactive; ? = inconclusive; / = not tested or not shown; [ ] = another dose, or the depositor's remark. Unless noted, calls come from the whole dose curve; as a rule, active = well fitted curve in the direction sought with a large enough effect; inconclusive = small, poorly fitted or top-dose-only effect, or another doubt; inactive = no such curve, though single readings can be large; an effect the other way counts as inactive or inconclusive.
SMILES,Nrf2 ARE act,IL-2 act,p53 reactivator,Nrf2 block,BRCA1 expr act,A549 viability
O=[N+]([O-])c1ccc(C2CN=C(Nc3ccccc3)S2)cc1 (configuration not stated),4%,6,20%,-10%,70%,2%
COc1ccc2nc(C)cc(Nc3ccc(C)cc3)c2c1,-1%,-2,5%,-16%,29%,?
O=c1[nH]c(SCc2c(F)cccc2Cl)nc2c1CCC2,0%,/,/,12%,/,-1%
CC(=O)c1cc(-c2ccccc2)n(CCC(=O)Nc2nc3c(C)cccc3s2)c1C,4%,/,/,/,/,0%
CCCOc1ccc2c(=O)c(-c3cc(C(=O)OC)oc3C)c(C)oc2c1,0%,-3,-4%,16µM*,1%,-6%
N#Cc1nc(Nc2cc(F)cc(F)c2)c2ncn(CCCN3CCCC3)c2n1,/,/,/,6%,/,2.1µM*
Cc1ccc(-c2nnc(-c3ccc(NC(=O)Cc4cccs4)cc3)o2)cc1,0%,0,1%,9.2µM*,-20%,13µM*
CCN1CCC(N(Cc2cccc(OC)c2)C(=O)Nc2cccc(C(F)(F)F)c2)CC1,13%,/,/,8%,/,-1%
O=C(Nc1ncnc2c1C(c1ccccc1)c1c(ccc3ccccc13)O2)c1ccccc1 (configuration not stated),8%,0,-5%,?,-70%,?
O=C(c1ccc2c(c1)N(Cc1ccc(F)cc1)C(=O)c1ccccc1S2=O)N1CCC(Cc2ccccc2)CC1 (configuration not stated),1%,/,/,23µM*,-49%,-24%
CCN(CC)CCNCC1C(=O)O[C@@H]2C[C@@]3(C)CCC[C@H](C)C3=C[C@H]12 (some centres not stated),11µM*,-5,-8%,-11%,-46%,1%
C(#Cc1ccccc1)C[N+]1(CC#Cc2ccccc2)CCCCC1,0%,-1,-7%,12µM*,-65%,-18%
CC[C@]12c3[nH]c4cc(CCC(=O)N(C)C)ccc4c3CCN1C(=O)[C@@H](CC(=O)NC/C=C(\C)CCC=C(C)C)C[C@@H]2C(=O)N1CCN(C(=O)c2ccco2)CC1,-1%,-1,-11%,?,-76%,?
COc1ccc(O)c(C2Nc3ccccc3C(=O)N2Cc2ccccc2)c1 (configuration not stated),/,/,/,11%,/,-14%
Cc1nn(-c2ccccc2)c(C)c1/C=N/NC(=O)c1cc(-c2ccc(Br)s2)[nH]n1,4%,-2,-9%,?,-71%,-12%
Cc1nc2ccccc2c2oc(C(=O)Nc3ccc4c(c3)OCCO4)cc12,1%,11,4%,23µM*,3%,-29%
CCc1ccc(CNC(=O)c2ccc(Cn3c(=O)c4cccn4c4cccnc43)cc2)cc1,-1%,/,/,11%,/,0%
CC(C)CN1CCC(Oc2cccc(C(=O)NCCc3ccccc3)c2)CC1,0%,0,40µM*,6%,-14%,-10%
CCC(=O)Nc1ccc(CC)cc1-c1nc2ccccc2n(CC(=O)Nc2cccc(OC)c2)c1=O,21%,/,/,11%,/,3%
C(=N\NCc1ccccc1)/c1ccc2nccnc2c1,3%,1,7%,0%,4.5µM*,0%
c1ccc(CSc2ncccn2)cc1,0%,-3,5%,24%,32%,7%
COc1ccc(C(=O)Nc2nc3cc4c(cc3s2)OCCO4)c(OC)c1,4%,-1,3%,21µM*,-5%,-4%
O=C1C(=Cc2cccc(Cl)c2)Cc2ccccc21,10µM*,0,/,/,72%,/
Cc1ccc2nc(NC(=O)COC(=O)c3ccncc3)sc2c1,1%,0,19%,?,8.9µM*,-10%
CC(/C=N/n1c(C2CCCCC2)n[nH]c1=S)=C\c1ccccc1,-1%,-1,-5%,18µM*,-25%,/
SMILES,Nrf2 ARE act,IL-2 act,p53 reactivator,Nrf2 block,BRCA1 expr act,A549 viability
CCOc1ccc(N(CC(=O)Nc2cccc(F)c2)S(=O)(=O)c2c(C)noc2C)cc1,-1%,-1,2%,13µM*,-57%,-16%
Cc1ccc(Cn2ccsc2=NC(=O)COC(=O)c2ccc(NC(=O)CC#N)cc2)cc1,1%,-1,-5%,23µM*,-44%,-14%
O=C(NCCc1ccccc1)c1ccc(-c2ccccc2C(F)(F)F)o1,10%,-1,2%,3%,11%,8%
COc1ccccc1NC(CC(=O)c1ccccc1)C(=O)OCC(=O)c1ccc(Br)cc1 (configuration not stated),22µM*,0,?,?,-32%,0%
COc1ccc(OCc2nc(N)nc(Nc3ccc(C)cc3)n2)cc1,4%,0,15%,13%,16µM*,-6%
COc1ccc(NC(=O)/C(C#N)=C/c2cc(C)n(-c3ccc(N4CCOCC4)c([N+](=O)[O-])c3)c2C)cc1,-1%,-2,-2%,6.5µM*,-48%,-12%
CCOC(=O)c1cnc(-c2ccccc2)nc1Oc1ccccc1,13µM*,-1,-4%,/,-47%,-1%
COc1ccc(C)cc1S(=O)(=O)N1CCN(c2cccc(Cl)c2)CC1,1%,/,/,-21%,-15%,1%
Cc1cc(NC(=O)Nc2ccc3c(ccn3C)c2)sn1,4%,0,/,-19%,10µM*,-6%
Cc1ccc(OCc2ccc([N+](=O)[O-])cc2)c([N+](=O)[O-])n1,1%,0,-3%,?,5µM*,0%
Cc1oc(-c2ccccc2F)nc1CS(=O)(=O)CC(=O)N1CCOCC1,-1%,-2,5%,-13%,-11%,7%
O=C(Nc1ccc(F)cc1F)Nc1ccc(F)cc1F,1%,-4,2%,1%,10µM*,4%
C/C(=N/NC(=O)c1ccncc1)c1ccc(NC(=O)c2ccc(Cl)cc2Cl)cc1,-1%,-3,21%,8%,?,10%
CCOC(=O)c1ccc(NC(=S)N2CCCC(C)C2)cc1 (configuration not stated),0%,-1,-1%,?,58%,0%
CN(Cc1cc([N+](=O)[O-])c2cccnc2c1O)C1CCCCC1,/,/,2%,/,/,/
CC(C)(CC(=O)NCc1ccc(Cl)cc1Cl)CC1=NS(=O)(=O)c2ccccc2N1,-4%,/,/,/,-63%,-7%
Cc1ccc(NC(=O)C(=O)NCC2CCCO2)cc1C (configuration not stated),-1%,5,10%,?,?,8%
CCOC(=O)c1c(NC(NC(C)=O)C(Cl)(Cl)Cl)sc2c1CCCC2 (configuration not stated),7%,0,-19%,?,-27%,0%
